IMPase Li cell = membrane-permeable IMPase blocker, potentiated with lithium; CHO-M1 cells, IP1 TR-FRET (IP-One), carbachol + lithium; Potency, µM (doses to about 59.4 µM), for the others: at the top dose activity, negative = IMPase inhibition, most hits filed as inhibitors; 210,000 compounds, 0.35% hits;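 note: IP1 builds up when IMPase is blocked and the TR-FRET signal falls; potency is the fitted concentration of half-maximal effect; plate controls were basal vehicle for no effect and high inhibitor control for full effect; nearly all actives have a fitted effect of over 50% in size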
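IP1 accumulation measured by competitive TR-FRET in lysed CHO-M1 cells after 30 min compound exposure at 37C, with a small lithium addition to potentiate weak responses. Hill-equation AC50 from ratio and donor-channel data.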
HPGD inh = HPGD (human) dehydrogenase inhibition. P15428. purified HPGD, NADH fluorescence kinetic, PGE2 substrate. Potency, µM, without a hit: at the highest dose activity change, negative = inhibition, most hits filed as inhibitors. 150,000 compounds, 4.3% hits; active = well fitted inhibition curve with a large enough effect, not every such curve was filed as active; inconclusive = small, poorly fitted or top-dose-only effect, or another doubt; inactive = no such curve, though single readings can be large or run the other way; note: potency is the fitted concentration of half-maximal effect; % is set by controls: 0 for no effect and ±100 for the full control effect
Target sequence (P15428 whole entry, looked up): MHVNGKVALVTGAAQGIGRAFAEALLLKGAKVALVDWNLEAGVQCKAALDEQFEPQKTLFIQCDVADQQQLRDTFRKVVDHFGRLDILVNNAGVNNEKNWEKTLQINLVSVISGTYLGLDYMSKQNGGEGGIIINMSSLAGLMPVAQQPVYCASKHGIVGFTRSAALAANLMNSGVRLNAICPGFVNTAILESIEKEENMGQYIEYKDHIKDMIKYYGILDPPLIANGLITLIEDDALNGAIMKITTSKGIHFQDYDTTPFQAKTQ
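NADH formation kinetics: reaction with 30 uM PGE2 and 1 mM NAD+ (final), 20 nM enzyme, Tris-HCl pH 8 with Tween 20, after 15 min compound preincubation at room temperature. Fluorescence change, last versus first of five reads.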
ALDH1A1 inh-1 = blocks purified human ALDH1A1 activity. 220,000 compounds, 7.3% hits. Potency, µM (series often up to 75.3 µM), inactives show top-dose activity, negative = inhibition, most hits filed as inhibitors. Purified ALDH1A1, NADH fluorescence, propionaldehyde substrate; active = well fitted inhibition curve with a large enough effect, not every such curve was filed as active; inconclusive = small, poorly fitted or top-dose-only effect, or another doubt; inactive = no such curve, though single readings can be large or run the other way;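 note: potency is the fitted concentration of half-maximal effect; plate controls were no enzyme wells and a reference inhibitor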
IMPase inh = cell-permeable inhibitors of inositol monophosphatase (IMPase) | P97697 | CHO-M1 cells, IP1 accumulation, HTRF TR-FRET ratio | inhibition (IP1 accumulation), % at 46.1 µM | 120,000 tested, under 10 active | AID 901; active = well fitted curve in the direction sought with a large enough effect in the signal ratio, not every such curve was filed as active; inconclusive = small, poorly fitted or top-dose-only effect, or a change in a side signal; inactive = no such curve, though single readings can be large or run the other way; the % refers to the signal ratio;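 note: cells stimulated with carbachol in lithium chloride buffer; plate controls were DMSO basal wells for no effect and reference inhibitor wells for full effect; higher means more IMPase inhibition seen as more IP1 and lower FRET ratio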
Target sequence (P97697 whole entry, looked up): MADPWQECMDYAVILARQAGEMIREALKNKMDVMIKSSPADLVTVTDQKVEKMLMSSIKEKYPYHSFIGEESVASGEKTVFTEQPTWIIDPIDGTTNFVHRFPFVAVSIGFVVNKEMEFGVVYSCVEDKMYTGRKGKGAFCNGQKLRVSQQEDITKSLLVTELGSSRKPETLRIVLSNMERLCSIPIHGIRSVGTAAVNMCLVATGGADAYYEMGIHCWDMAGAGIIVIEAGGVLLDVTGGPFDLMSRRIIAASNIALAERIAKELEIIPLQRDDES
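In this qHTS, compounds (final up to 46 uM) act on CHO-M1 cells that are then activated through the M1 receptor with carbachol, in pH 7.4 buffer containing 50 mM LiCl, for 30 min. IP1 accumulation is quantified by the IP-One immunoassay.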
PNC assembly inh = blocks assembly of the perinucleolar compartment | PC3M PTB-GFP, PNC prevalence imaging, 16 h; active compounds read low | activity change (PNC), negative = inhibition, % at 10 µM | 140,000 compounds, 3.1% hits | AID 2417;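 active = readout at or below -70, meaning at least 70% loss of cells showing the perinucleolar compartment, a nuclear body marking cancer cells; inconclusive = readout between -30 and a set limit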;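 note: plate controls were DMSO wells for no effect and camptothecin positive control wells for full effect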
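Read-out is percentage of cells bearing a perinucleolar compartment, from automated 20x imaging of fixed, Hoechst-stained PC3M PTB-GFP cells. Cells were seeded 4 h, then exposed 16 h to compound (23 nl of library stock) in duplicate plates.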
ALOX12 inhib = blocks human 12-lipoxygenase activity; 150,000 compounds, 0.12% hits; Potency, µM (titrated, usually from 57.1 µM), for inactives: at the top dose activity change, negative = inhibition, hits mostly inhibitors; AID 1452; purified 12-hLO, xylenol orange hydroperoxide absorbance; P18054; note: potency is the fitted concentration of half-maximal effect; % is set by controls: 0 for no effect and ±100 for the full control effect; nearly all actives have a fitted effect of over 55% in size
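Hydroperoxide output read as Fe(III)-xylenol orange absorbance, 573-to-405 nm ratio, after 30 min reaction with 40 uM arachidonic acid. Enzyme: 150 nM purified human 12hLO, 15 min compound preincubation; 25 mM Hepes pH 7.0, room temperature.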
HPGD inh cf = human HPGD enzyme inhibition, confirmation; shares compounds with HPGD inh; recombinant HPGD, NADH fluorescence, PGE2 substrate; Potency, µM (top dose mostly 57.1 µM), inactives show at the top dose activity change, negative = inhibition, usual class: inhibitors; 90 compounds, 90% hits; AID 2429; calls by dose curve
ALDH1A1 inh-2 = Inhibits human ALDH1A1, confirmation and counter-screen. purified ALDH1A1, NADH fluorescence, propionaldehyde/NAD+. Potency, µM (highest dose often 57.1 µM), for the others: top-dose activity change, negative = inhibition, most hits filed as inhibitors. AID 493210. 90 compounds, 90% hits. shares compounds with ALDH1A1 inh-1; calls by dose curve
* hit, by the source's call; ? = inconclusive; . = no result given; ! = not active in a repeat; [ ] = another dose, or the depositor's remark. The list is not random: actives were taken first. Their share in the collection is about 11%. Unless noted, calls come from the whole dose curve; as a rule, active = well fitted curve in the direction sought with a large enough effect; inconclusive = small, poorly fitted or top-dose-only effect, or another doubt; inactive = no such curve, though single readings can be large; an effect the other way counts as inactive or inconclusive.

SMILES	IMPase Li cell	HPGD inh	ALDH1A1 inh-1	IMPase inh	PNC assembly inh	ALOX12 inhib	others
COc1ccc2c(c1)CCC1[C@@H]2CCC2(C)[C@@H](NCCCCCCN3C(=O)C=CC3=O)CC[C@@H]12 (some centres undefined)	13%	-5%	0.11µM*	15	.	-5%	ALDH1A1 inh-2=0.5µM*
CN[C@@H](C)[C@H](O)c1ccccc1	-7%	0.79µM*	0.5µM*	.	.	.	HPGD inh cf=1.4µM*;ALDH1A1 inh-2=0.45µM*
CCCn1cc(C(=O)O)cn1	-2%	.	4%	.	.	.
Nn1cnnc1	-8%	-7%	12%	.	.	-3%
O=C1C=C2C=CC3C[C@@]2(O1)C1CCCCN31 (some centres undefined)	18%	0%	-10%	.	.	-2%
O=C(N/N=C\C1C(=O)NC(=S)N(c2ccccc2)C1=O)c1ccc(O)cc1 (centres undefined)	3%	.	10µM*	.	.	.
Oc1ccc([C@H](O)[C@@H]2CCCCN2)cc1O	.	.	.	.	.	-10%[11.4 µM]
ClC(Cl)C(Cl)Cl	-6%	-12%	12%	.	.	0%
O=P1(Nc2ccc(F)cc2)COc2ccccc2OC1	-16%[38.3 µM]	1.1µM*	-4%	10	16	-8%	HPGD inh cf=1µM*
Cc1cc(S(=O)(=O)NCC(C)C)ccc1OCC(=O)N1CCN(Cc2ccccc2)CC1	30%[38.3 µM]	-13%	18µM*	9	21	9%
Cc1cccc(N2C(=O)NC(=O)/C(=C/c3ccc([N+](=O)[O-])o3)C2=O)c1	-4%	13µM*	-4%	.	-21	13%
O=c1oc(Cl)c(Cl)c2ccccc12	12%	-12%	0.56µM*	2	.	-2%	ALDH1A1 inh-2=0.25µM*
Cc1ccc(-n2sc3ccccc3c2=O)cc1	2%	0.63µM*	10µM*	-5	?	7.9µM*	HPGD inh cf=0.56µM*
CC(C)N(C(=O)CCl)c1ccccc1	-5%	-6%	0.028µM*	.	.	6%	ALDH1A1 inh-2=0.05µM*
COC(=O)C1CN(C#N)N(c2ccc(Cl)cc2)C12c1ccccc1-c1ccccc12 (centres undefined)	18%	14µM*	-6%	11	?	-3%
O=NN(CCCl)C(=O)NCCCl	-13%	-4%	3.2µM*!	-2	.	3%
Nc1ccc(S(=O)(=O)c2ccc(NCN3C(=O)NC(=O)C(=O)C3=O)cc2)cc1	-6%	-18%	9%[13.5 µM]	.	.	1%[11.4 µM]
ClCc1ccccn1	0%	-6%	2%	.	.	-3%
CCCCC/C=C\C/C=C\C/C=C\C/C=C\CCCC(N)=O	-2%	-9%	-4%	.	.	-1%
ClC(Br)Br	3%	-4%	9%	.	.	-2%
CCC(C=C[C@@H]1OC(=O)C=C[C@H]1C)=C[C@H](C)CC=CC(C)=C[C@@H](C)C(=O)[C@@H](C)[C@H](O)[C@@H](C)CC(C)=CC(=O)O	11%	0%	0.22µM*	.	.	-1%[0.00818 µM]	ALDH1A1 inh-2=1.1µM*

High-throughput results: PubChem BioAssay, National Center for Advancing Translational Sciences (NCATS)
